Mtb UGM inh = blocks M. tuberculosis UGM enzyme; P9WIQ1; purified UGM, fluorescence polarization probe displacement; inhibition, % at 10 µM; 0.06% of 320,000 active; AID 504406; in the data active = inhibition above about 10%, passing the limit was not always enough
Target sequence (P9WIQ1 whole entry, looked up): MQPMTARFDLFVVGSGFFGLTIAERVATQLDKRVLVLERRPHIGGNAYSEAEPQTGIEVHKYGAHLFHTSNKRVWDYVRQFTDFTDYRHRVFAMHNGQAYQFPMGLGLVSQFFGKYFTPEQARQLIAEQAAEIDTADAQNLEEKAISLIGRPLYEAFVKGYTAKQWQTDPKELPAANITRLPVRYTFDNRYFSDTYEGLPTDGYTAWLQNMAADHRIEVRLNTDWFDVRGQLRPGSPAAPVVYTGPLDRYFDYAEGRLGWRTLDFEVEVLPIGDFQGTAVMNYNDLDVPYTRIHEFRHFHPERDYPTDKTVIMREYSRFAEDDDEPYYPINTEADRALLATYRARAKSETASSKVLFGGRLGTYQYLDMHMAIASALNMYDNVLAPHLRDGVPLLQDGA
Mtb bLac sens = beta-lactam sensitization of Mtb H37Rv. AID 434955. 0.27% of 330,000 active. inhibition, % at 25 µM. M. tuberculosis H37Rv growth with meropenem, percent inhibition; call rule not given here;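 also: growth measured after seven days incubation then overnight dye step; 0% = bacteria only wells and 100% = bacteria with antibiotic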
Mtb FBA inh = inhibitors of M. tuberculosis fructose-bisphosphate aldolase; P9WQA3; purified M. tuberculosis FBA, fluorescence read-out; inhibition, % at 1 µM; 2.3% of 360,000 active; AID 588726;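 also: 0% = vehicle and 100% = reference inhibitor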
RecA splice inh = inhibitors of M. tuberculosis RecA intein splicing | AID 2221 | 0.75% of 290,000 active | P9WHJ3 | inhibition, % (concentration not given with the values) | cell-free RecA intein splicing, fluorescence; in the data active = inhibition above about 30%;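 also: 0% = vehicle wells and 100% = reference inhibitor control wells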
GDH-TPI counter-1 = GDH-TPI coupled enzyme inhibition counter-screen | inhibition, % at 4.8 µM | 1.2% of 360,000 active | AID 588335 | GDH-TPI coupled enzyme counterscreen, NADH absorbance; in the data active = inhibition above about 30%;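 also: 0% = DMSO wells and 100% = wells lacking the enzyme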
Rv3671c protease = inhibits the M. tuberculosis serine protease Rv3671c; 0.048% of 320,000 active; P9WHR9; AID 2606; inhibition, % at 5.96 µM; in the data active = inhibition above about 38%;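 also: extracellular domain of Rv3671c used as enzyme; 0% = enzyme with DMSO and 100% = no enzyme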
Mtb FBA confirm = confirmation of M. tuberculosis fructose-bisphosphate aldolase inhibitors. 78% of 5,600 active. shares compounds with Mtb FBA inh. AID 651616. purified M. tuberculosis FBA, fluorescence read-out. inhibition, % at 1 µM;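 also: 0% = vehicle wells and 100% = reference inhibitor wells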
GDH-TPI counter-2 = counter-screen for M. tuberculosis FBA inhibitors: GDH-TPI coupled enzyme inhibition; shares compounds with Mtb FBA inh; GDH-TPI coupled enzyme counterscreen, fluorescence; inhibition, % at 1 µM; 81% of 5,600 active; AID 652141; in the data active = inhibition above about 10%
* = called active by the depositor; . = no result shown; + = active, no number. Rows were chosen to be rich in hits. Some 4% of all compounds tested hit in one or more screens of this group. Rule as the data show it, unless noted: active = inhibition above about 27%; inactive = the rest.

SMILES	Mtb UGM inh	Mtb bLac sens	Mtb FBA inh	RecA splice inh	GDH-TPI counter-1	Rv3671c protease	Mtb FBA confirm	GDH-TPI counter-2
COC(=O)C1=CN(Cc2ccc(OC)c(OC)c2)C=C(C(=O)OC)C1c1cccc(O)c1	-3	-9	111*	.	19	4	109*	82*
COc1cc(OC)cc(-c2oc3cccnc3c2C#CCCO)c1	1	10	42*	4	11	-10	-5	-5
O=C(OCC(=O)N(Cc1ccccc1)Cc1ccccc1)c1ccccc1NCCO	-1	12	95*	-2	9	-8	4	-2
COCCCNC(=O)COC(=O)c1ccc(-c2nc3ccccc3s2)s1	3	98	79*	-6	24	1	94*	70*
O=C(NCc1ccc(Cl)cc1Cl)C1CC(=O)N(Cc2ccccc2)C1 (stereo not given)	1	-10	0	-6	-1	-8	.	.
COc1ccc(NC(=O)NNC(=O)c2ccc3ccccc3c2O)c(OC)c1	3	19	40*	-3	4	-8	52*	44*
COc1ccc(/C=N/N=C/c2ccc(OC)c(OC)c2)cc1OC	4	4	0	0	9	1	.	.
Cc1ccc(-n2nnnc2CNC(=O)c2ccc3c(c2)OCO3)cc1C	-3	-6	0	1	4	5	.	.
COc1cc(N=Cc2c(CO)cnc(C)c2O)cc(OC)c1OC	0	8	82*	-2	5	-9	63*	63*
CC(=O)c1cccc(-c2ccnc3c2CC(C(=O)NCC2CCOCC2)O3)c1 (stereo not given)	.	.	-3	.	1	.	.	.
Cc1csc2nc3cc(C(N)=O)ccc3c(=O)n12	0	-6	72*	-96	11	0	+	+
COCCCn1c(SCC(=O)N2CCOCC2)nc2cc(Cl)ccc2c1=O	-2	-4	3	.	4	4	.	.
CN(Cc1ccc(OC(F)F)cc1)C(=O)/C=C/c1ccc(S(=O)(=O)N2CCOCC2)cc1	-1	5	0	.	8	6	.	.
COC(=O)c1cc(-c2c(C)oc3cc(OC(C)C)ccc3c2=O)c(C)o1	-1	19	0	5	10	-1	.	.
COc1cc2sc3cc(NCC[C@@H]4CCCN4C)ccc3c(=O)c2cc1OC	-3	73	32*	.	42*	-13	+	194*
CCc1cccc(CC)c1NC(=O)c1cccc(S(=O)(=O)N2CCN(C)CC2)c1	-2	2	4	-1	8	.	.	.
c1ccc(-n2cc(CN3CCC(N4CCOCC4)CC3)c(-c3ccc4c(c3)OCO4)n2)cc1	-1	-3	36*	0	11	1	55*	66*
O=C(Nc1ccccc1Cl)c1cc(C2CCCCN2C(=O)CCCc2ccccc2)on1 (stereo not given)	.	.	2	.	13	.	.	.
CCOC1=C2CN(S(=O)(=O)c3ccc(C)cc3)[C@H](c3ccccc3)C[C@H]2[C@H]2C(=O)N(c3ccccc3)C(=O)[C@H]2C1	.	.	-1	.	.	.	.	.
Nc1nc2n(n1)C(c1cccs1)CC(c1ccccc1)N2 (stereo not given)	-1	-4	69*	2	16	0	101*	81*
COc1ccc(-n2nc3ccc(NS(C)(=O)=O)cc3n2)cc1Cl	0	7	92*	.	11	1	36*	22*
COc1ccc(-c2ccc(C(=O)O)c(=O)[nH]2)cc1	-1	-1	71*	-5	13	-2	106*	81*
O=C(O)/C=C/C(=O)NCc1ccccc1	1	-2	-1	0	-5	0	.	.
Fc1ccc2nc(Nc3nc4cc5c(cc4s3)OCO5)sc2c1	0	77	38*	-1	13	-11	56*	52*
Cc1nc(-c2cccc3ccccc23)ccc1C(=O)O	0	1	41*	0	8	2	75*	67*
Cc1nn(CCC(=O)O)c2nc(-c3cccnc3)cc(C(F)(F)F)c12	-1	3	26	0	10	6	.	.
Cc1nc2c(C(=O)N3CCCC3)cnn2c(C)c1Cc1c(F)cccc1Cl	0	2	6	-1	2	6	.	.
C/C(=N\NC(=O)c1cc(C)oc1C)c1ccc(C)c([N+](=O)[O-])c1	2	5	-2	.	7	-6	.	.

Compound activity from PubChem.
